# From PubChem
# TDP1 cell CPT – growth inhibition of DT40 Tdp1-/-;hTDP1 cells with camptothecin (screen for TDP1 inhibitors) | chicken DT40 Tdp1-/-;hTDP1 cells + 20 nM CPT, ATP luminescence, 48 h | Potency, µM (top dose mostly 46.2 µM), inactives show at the highest dose activity change, negative = growth inhibition, actives largely listed as inhibitors | actives 12% (n = 420,000); note: potency is the fitted concentration of half-maximal effect; % is set by controls: 0 for no effect and ±100 for the full control effect; nearly all actives have a fitted effect of over 55% in size
#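 Cell growth measured by CellTiter-Glo luminescence after a minimum 48 h, 37 C compound exposure with 20 nM CPT in Tdp1-knockout DT40 cells stably expressing hTDP1, seeded 400/well; qHTS titration format.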
# TDP1 block – inhibitors of human tyrosyl-DNA phosphodiesterase TDP1 | recombinant TDP1, AlphaScreen DNA substrate cleavage | actives 0.28% (n = 350,000) | Potency, µM (top dose mostly 130 µM), inactives show top-dose activity change, negative = inhibition, actives largely listed as inhibitors; note: potency is the fitted concentration of half-maximal effect; % is set by controls: 0 for no effect and ±100 for the full control effect; nearly all actives have a fitted effect of over 40% in size
# Target sequence (Q9NUW8 whole entry, looked up): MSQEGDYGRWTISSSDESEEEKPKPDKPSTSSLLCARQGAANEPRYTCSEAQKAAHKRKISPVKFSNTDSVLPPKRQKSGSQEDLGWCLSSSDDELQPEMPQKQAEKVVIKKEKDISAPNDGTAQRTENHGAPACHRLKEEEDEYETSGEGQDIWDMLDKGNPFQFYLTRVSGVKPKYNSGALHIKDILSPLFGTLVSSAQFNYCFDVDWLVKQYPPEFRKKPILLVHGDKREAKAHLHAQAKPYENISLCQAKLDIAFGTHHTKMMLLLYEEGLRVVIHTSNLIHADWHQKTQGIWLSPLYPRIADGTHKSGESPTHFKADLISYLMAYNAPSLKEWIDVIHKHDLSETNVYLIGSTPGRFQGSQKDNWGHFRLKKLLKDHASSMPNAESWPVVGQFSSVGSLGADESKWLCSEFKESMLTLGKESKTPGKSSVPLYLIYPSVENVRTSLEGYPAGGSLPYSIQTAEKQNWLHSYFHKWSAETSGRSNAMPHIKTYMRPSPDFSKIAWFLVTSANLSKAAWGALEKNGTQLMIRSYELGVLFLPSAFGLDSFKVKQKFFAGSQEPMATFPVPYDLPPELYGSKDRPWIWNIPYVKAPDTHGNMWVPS
#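 Steps: enzyme plus compound, 15 min RT; add biotin/phosphotyrosine-FITC oligonucleotide (15 nM final), react 5 min; add donor/acceptor beads (10 ug/ml final), 10 min; read AlphaScreen. Tdp1 at 1 nM final.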
# TGFb SMAD3 inh – blocks TGF-b signaling. HepG2 CAGA-GFP TGF-b/SMAD3 reporter, GFP fluorescence, 18 h; TGF-beta stimulated, 500 pg/mL final. Potency, µM (doses to about 46.1 µM), for the others: at the highest dose activity, negative = inhibition, hits mostly inhibitors. actives 1.2% (n = 410,000). AID 588855; note: potency is the fitted concentration of half-maximal effect; % is set by controls: 0 for no effect and ±100 for the full control effect; nearly all actives have a fitted effect of over 65% in size
#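 Read-out: total well GFP (ex488/em500-530) summed from mean per-cell fluorescence. Cells: HEPG2 CAGA-GFP, 1% FBS DMEM, 18 h at 37 degrees C with 500 pg/mL final TGF-beta. Unstimulated wells served as the full-inhibition control; stimulated DMSO wells = 0%.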
# HepG2 viability – kills HepG2 cells in TGF-b inhibitor counter-screen | actives 0.76% (n = 410,000) | HepG2 CAGA-GFP viability, ATP luminescence, 18 h | AID 588856 | Potency, µM (doses to about 46.1 µM), for inactives: top-dose activity change, negative = cytotoxicity, most hits filed as cytotoxic; note: potency is the fitted concentration of half-maximal effect
#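 CellTiter-Glo luminescence gave cytotoxicity after 18 hours at 37 degrees C. The cells were HepG2 CAGA-GFP in 1% FBS DMEM, stimulated with 500 pg/mL TGF-beta after compound addition. %Activity was normalised to no-cell wells (complete cell-killing) and DMSO (no toxicity), and curves were fitted and classified.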
# DT40 TDP1 no CPT – qHTS for Inhibitors of human tyrosyl-DNA phosphodiesterase 1 (TDP1): qHTS in cells in absence of CPT. DT40 Tdp1-/- hTDP1 cells, no CPT, ATP luminescence, 48 h. Potency, µM (doses to about 46.2 µM), for inactives: at the top dose activity change, negative = growth inhibition, most hits filed as inhibitors. actives 15% (n = 420,000); note: potency is the fitted concentration of half-maximal effect; % is set by controls: 0 for no effect and ±100 for the full control effect; nearly all actives have a fitted effect of over 55% in size
#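 Camptothecin absent (DMSO only). Human TDP1-complemented DT40 knockout cells, 400 cells/well, 37 °C for minimum 48 hr; ATP measured via CellTiter-Glo, 30 min dark incubation, luminescence.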
# IL-1B inflam inh – inhibitors of inflammasome signaling (IL-1 beta secretion); activity change, % at 57.5 µM; THP-1 LPS/ATP IL-1B secretion, AlphaLISA, 16 h; hits give low values; actives 4.7% (n = 360,000); in the data active = activity change below about -50%; inconclusive = mostly about -30% to -49%; note: % is set by controls: 0 for no effect and ±100 for the full control effect
#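 Secreted IL-1B measured by AlphaLISA bead assay after 16 h compound exposure of THP-1 cells; compounds (final up to 57.5 uM) added 1 h before LPS (250 ng/mL) and ATP (1.25 mM) stimulation; lower signal means less secretion.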
# The depositor's hits bear a star; ? = inconclusive; / = not tested or not shown; ! = a repeat was not active; [ ] = another dose, or the depositor's remark. This is a sample that favours compounds with a hit; in the whole collection about 18% have one here. Unless noted, calls come from the whole dose curve; as a rule, active = well fitted curve in the direction sought with a large enough effect; inconclusive = small, poorly fitted or top-dose-only effect, or another doubt; inactive = no such curve, though single readings can be large; an effect the other way counts as inactive or inconclusive.
SMILES,TDP1 cell CPT,TDP1 block,TGFb SMAD3 inh,HepG2 viability,DT40 TDP1 no CPT,IL-1B inflam inh
O=C(c1cc(COc2ccc(F)cc2F)on1)N1CCN(C2CCCC2)C(=O)C1,?,1.5%,-23.0%,0.4%,?,-3.8
O=C(NCCN1CCC(n2c(=O)[nH]c3ccccc32)CC1)C(c1ccccc1)c1ccccc1,16.4µM*,/,/,/,16.4µM*,-79.7*
COc1cc(C(=O)NCC(c2cccs2)N2CCc3ccccc32)cc(OC)c1OC (centres undefined),?,0.8%,?,-14.4%,20.6µM*,?
OC(c1ccc(Cl)cc1)c1ncc(-c2cccc(C(F)(F)F)c2)[nH]1 (centres undefined),?,/,?,10µM*,20.6µM*,?
COc1ccc2c(c1)C(=O)N(Cc1ccccc1)C(=O)C2(C)C,-2.0%,/,6.1%,8.7%,-29.9%,-14.7
CCOc1ccc([C@@H]2CC=C(C(=O)O)CN2S(=O)(=O)c2ccc(C)cc2)cc1,-9.6%,0.1%,3.8%,5.6%,-6.7%,36.9
c1ccc(C(c2ccccc2)c2noc(CN3CCC(c4ccncc4)CC3)n2)cc1,20.6µM*,0.0%,-5.3%,-4.9%,?,-16.9
O=c1cnc2ccccc2n1Cc1ccccc1C(F)(F)F,?,50.1µM*,-4.0%,-7.9%,-27.9%,-13.6
C(=N\n1c2ccccc2c2ccccc21)/c1ccccc1,?,-1.4%,-2.6%,-3.7%,?,6.6
O=C(NCCCN1CCCC1=O)C1CCN(S(=O)(=O)c2cccc(Cl)c2Cl)CC1,-0.1%,0.9%,18.2%,-13.7%,8.1%,-3.6
N[C@H](C(=O)O)c1ccc(O)cc1,-0.1%,/,/,/,-8.7%,/
COc1cccc(C(=O)NCC(c2cccs2)N2CCc3ccccc32)c1 (centres undefined),13µM*,2.6%,?,-20.5%,?,?
COc1cc2c(cc1OC)C(COc1ccc(C(C)C)cc1)N(C(=O)COc1ccccc1)CC2 (centres undefined),?,13.0%,-9.2%,-21.5%,?,/
CCCCCNc1nc2sc3c(c2c(=O)n1-c1cccc(Cl)c1)CCN(C)C3,11.6µM*,9.6%,-20.9%,-11.0%,11.6µM*,-57.5*
O=C(NCc1cccnc1)/C(=C\c1ccc(-c2ccc(Cl)c(Cl)c2)o1)S(=O)(=O)c1ccccc1,4.61µM*,-5.3%,4.47µM*,-103.2%,4.61µM*,-107.2*
CC(C)c1ccc(/C=C2\SC(=O)N(CC(=O)NCCCn3ccnc3)C2=O)cc1,?,8.8%,-3.0%,-22.8%,14.6µM*,-0.7
COc1ccccc1N1CCN(C(=O)CCc2nnc3n(C)c(=O)c4sccc4n23)CC1,0.2%,-0.9%,-26.5%,-13.1%,-21.7%,/
Cc1ccccc1OCc1nnc(SCc2cc(=O)[nH]c3ccccc23)n1-c1ccccc1,?,5.3%,?,-13.7%,?,?
CC1Cc2cc(S(=O)(=O)NCc3ccccc3)ccc2N1C(=O)C1CC1 (centres undefined),?,1.1%,-16.6%,-29.8%,?,0.0
CCn1cnc2cc(NS(=O)(=O)c3ccc(C)cc3)ccc21,?,-7.1%,?,-2.2%,?,18.5
Cc1cccn2c(CNCCc3ccco3)c(C(=O)N3CCOCC3)nc12,-11.3%,2.1%,0.2%,-8.7%,-1.8%,-3.8
COC(=O)C[C@H]1c2cc(F)ccc2S(=O)(=O)N1C1CC1,?,/,-6.2%,2.1%,?,/
O=C(Nc1ccc(Br)c2cccnc12)c1cccc2ccccc12,-14.4%,-1.1%,3.3%,2.5%,-18.4%,/
Cc1ccc(N(Cc2ccccc2)C(=O)c2ccc(F)cc2)cc1,20.6µM*,5.8%,-4.5%,-21.3%,?,-27.5
O=C(O)c1cccc(-n2sc3ccccc3c2=O)c1,?,-0.2%,?,-38.0%,?,-106.6*
SMILES,TDP1 cell CPT,TDP1 block,TGFb SMAD3 inh,HepG2 viability,DT40 TDP1 no CPT,IL-1B inflam inh
Cc1ccccc1C(=O)NC(C)c1nnc2n1CCN(Cc1ccccc1F)CC2 (centres undefined),-7.4%,/,/,/,-11.9%,/
COc1ccc2c(c1)C=C([C@@H]1C[C@H]3CN(c4ccccc4)C(=O)[C@]34CCCN14)CO2,?,2.7%,-25.5%,-9.9%,20.6µM*,-2.1
O=C(NCc1ccco1)c1cnn2c(C(F)(F)F)cc(-c3cccs3)nc12,14.6µM*,2.1%,2.7%,-12.0%,20.6µM*,-15.6
Cc1ccc(CNC(=O)c2ccc3c(O)c(S(=O)(=O)c4ccccc4)c(=O)[nH]c3c2)cc1,-1.8%,0.0%,-1.8%,-2.4%,-5.0%,/
Cc1ccc(/C=C/c2onc(C)c2S(=O)(=O)N2CCC(C(=O)N3CCC(N(C)C(C)C)CC3)CC2)cc1,5.17µM*,0.6%,?,-102.0%,6.51µM*,/
O=C(NCc1ccccc1)N1CCN(c2ccc(Cl)c(Cl)c2)CC1,18.4µM*,1.0%,-14.8%,-51.1%,5.8µM*,39.2
Cc1cc([N+](=O)[O-])ccc1NC(=O)Nc1ccccc1F,?,3.7%,3.7%,-4.8%,?,-99.4*
CCOC(=O)c1c(-c2ccccc2)csc1NC(=O)c1cc(-c2ccccc2OC)on1,?,/,11.5%,13.6%,?,15.4
Cn1c(=O)n(C)c2cc(NC(=O)CCl)ccc21,10.3µM*,3.1%,-19.9%,-91.7%,11.6µM*,-91.0*
O=C(CC(c1cccs1)N1Cc2ccccc2C1=O)Nc1ccc(F)c(Cl)c1 (centres undefined),-31.6%,-2.8%,-4.2%,-4.2%,?,/
CCOC(=O)c1c(NC(C)=O)sc2c1CCN(Cc1ccccc1)C2,?,/,1.0%,-7.5%,?,0.0
